LmPK inhibitor = qHTS Assay for Inhibitors of Leishmania Mexicana Pyruvate Kinase (LmPK); AID 1721, 2009; Potency, µM (top dose mostly 57.5 µM), for inactives: at the highest dose activity change, negative = inhibition, most hits filed as inhibitors; purified LmPK, Kinase-Glo ATP luminescence, 1 h; 290,000 compounds, 0.37% hits; further: potency means the concentration at half of the fitted maximal effect; on the % scale 0 is the no-effect control and ±100 the full control effect
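Purified LmPK (0.1 nM) converted ADP (0.1 mM) to ATP with PEP (0.5 mM) in imidazole buffer pH 7.2 with KCl and MgCl2, 1 h at room temperature. ATP was read by Kinase-Glo luminescence; data normalized to uninhibited and no-enzyme controls.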
CHX counter = Cycloheximide Counterscreen for Small Molecule Inhibitors of Shiga Toxin. max response, %. 300,000 compounds, 12% hits. AID 2314, 2010. cell reporter, cycloheximide protein synthesis inhibition counterscreen; in the data active means max response mostly above about 13%, no sharp cut-off; inactive means mostly below about 14%; further: read at 38.3 µM for the half of the compounds with a filed dose; 0% is about no effect
Shiga toxin inh = A qHTS for Small Molecule Inhibitors of Shiga Toxin; 290,000 compounds, 9.2% hits; inhibition, % at 38.7 µM; Vero cells, Shiga toxin protein synthesis inhibition reporter; AID 2315, 2010; in the data active means inhibition mostly above about 28%, no sharp cut-off; inactive means mostly below about 43%; further: 0% is about no effect
Sm TGR block = qHTS Assay for the Inhibitors of Schistosoma Mansoni Peroxiredoxins. purified TGR, DTNB reduction, TNB absorbance 405 nm. 360,000 compounds, 3% hits. AID 485364, 2010. Potency, µM (titrated, usually from 114 µM), inactives show at the top dose activity change, negative = inhibition, actives largely listed as inhibitors; further: potency means the concentration at half of the fitted maximal effect; on the % scale 0 is the no-effect control and ±100 the full control effect; nearly all actives have a fitted effect of over 60% in size
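First, TGR (20 nM dispensed) and NADPH were mixed with compound. Second, a 15 min room-temperature incubation followed. Third, further NADPH and then DTNB were added to start the reaction. Finally, TNB absorbance was monitored kinetically.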
TbPYK inhibitor = qHTS of Trypanosoma Brucei Inhibitors; pyruvate kinase (Trypanosoma brucei), Q57TT1; Potency, µM (titrated, usually from 76.8 µM), for inactives: at the highest dose activity, negative = inhibition, usual class: inhibitors; TbPYK enzyme, Kinase-Glo Plus ATP luminescence, 45 min; 410,000 compounds, 0.12% hits; further: potency means the concentration at half of the fitted maximal effect; on the % scale 0 is the no-effect control and ±100 the full control effect; nearly all actives have a fitted effect of over 50% in size
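In this concentration-response screen, enzyme-free wells defined baseline while DMSO plates tracked drift. Each reaction combined TbPYK, substrate, compound and 130 uM ADP for 45 min at room temperature. Kinase-Glo Plus luminescence gave the signal.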
FBPA Giardia inh = qHTS Assay for Inhibitors of Fructose-1,6-bisphosphate Aldolase from Giardia Lamblia | Potency, µM (titrated, usually from 59.6 µM), for the others: at the top dose activity, negative = inhibition, usual class: inhibitors | A8B2U2 | 290,000 compounds, 0.71% hits | purified Giardia FBPA; further: potency means the concentration at half of the fitted maximal effect; on the % scale 0 is the no-effect control and ±100 the full control effect; nearly all actives have a fitted effect of over 55% in size
Target sequence (A8B2U2 whole entry, looked up): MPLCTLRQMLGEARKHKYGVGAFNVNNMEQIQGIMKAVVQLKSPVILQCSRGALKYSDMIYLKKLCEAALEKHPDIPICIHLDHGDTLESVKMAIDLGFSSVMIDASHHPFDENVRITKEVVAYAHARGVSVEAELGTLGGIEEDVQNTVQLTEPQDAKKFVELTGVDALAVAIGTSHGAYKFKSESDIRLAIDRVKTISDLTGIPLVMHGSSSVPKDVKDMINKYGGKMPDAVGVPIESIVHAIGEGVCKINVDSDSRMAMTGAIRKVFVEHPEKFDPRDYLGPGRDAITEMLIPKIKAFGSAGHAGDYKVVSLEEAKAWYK
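Giardia FBPA (40 nM reagent) was preincubated 10 min at RT with compound (up to 57.5 uM final), then substrate plus GAPDH/TPI/NAD/arsenate coupling system with diaphorase/resazurin was added; resorufin fluorescence (525/598 nm) was read after 20 min.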
Starred values were filed as active, the others as inactive; ? = inconclusive; · = no result shown; + = active, no number; [ ] = remark or other dose. This excerpt belongs to a sample that is enriched for hits. Unless noted, the call rests on the fitted dose curve; in most records, active means well fitted curve in the direction sought with a large enough effect; inconclusive means small, poorly fitted or top-dose-only effect, or another doubt; inactive means no such curve, though single readings can be large; an effect the other way counts as inactive or inconclusive.

SMILES	LmPK inhibitor	CHX counter	Shiga toxin inh	Sm TGR block	TbPYK inhibitor	FBPA Giardia inh
CC1(C(=O)NCc2ccccc2Br)CCN1C(=O)Cc1ccc(-c2ccccc2)cc1 (configuration not stated)	·	·	·	·	3%	·
Cc1[nH]c2ccccc2c1/C=C/C(=O)c1ccccc1	4%	25*	86*	-6%	2%	1%
CC(c1ccon1)N(C)Cc1cn[nH]c1-c1ccc(-c2ccccc2)cc1 (configuration not stated)	-2%	15	73*	-3%	0%	-5%
CN(CC(=O)Nc1ccc(F)cc1)C(=O)c1cc(-c2ccco2)nc2ccccc12	·	·	·	11µM*	-14%	·
Cc1cccc(N2CCC(N3CCN(C4CCCCC4)C(CCO)C3)CC2)c1C (configuration not stated)	8%	9	39	5µM*	0%	?
O=C(Nc1ccc(Cl)c(S(=O)(=O)N2CCOCC2)c1)c1cn2ccccc2n1	2%	-3	14	-4%	0%	4%
Cc1cc(C)cc(N(CC(=O)Nc2ccc(-c3nc4ccc(C)cc4s3)cc2)S(C)(=O)=O)c1	-1%	36*	77*	-2%	-3%	4%
COC(=O)C(CC(=O)c1ccc(Cl)cc1)c1ccc(C)cc1 (configuration not stated)	-8%	20	+	4%	1%	0%
Cc1ccccc1OCCOc1cccc(/C=N/NC(=O)Cc2nnc(N)s2)c1	3%	38*	137*	-1%	-7%	-10%
CCCC[C@@H]1C[C@H]1C(NC(=O)c1ccccc1)c1ccccc1C(F)(F)F (some centres not stated)	·	·	·	·	·	1%
COc1ccc(OC)c(NC(=O)c2c(NCc3ccc(OC)c(OC)c3)sc3c2CCC3)c1	·	·	·	-5%	-27%	·
Clc1ccc(C(c2ccccc2)N2CCN(c3ccccn3)CC2)cc1 (configuration not stated)	-1%	7	1	-1%	2%	0%
COc1ccc2ccc(O)c(CN3CCN(S(=O)(=O)c4cccc(C(F)(F)F)c4)CC3)c2c1	·	·	·	2.5µM*	4%	·
CCCN(CCC)C(=O)Cn1c(=O)n(-c2cccc(C(F)(F)F)c2)c(=O)c2c(C)c(C)sc21	·	·	·	-3%	7%	·
Cc1cccc(NC(=O)Nc2ccc(Cl)cc2)n1	-3%	22*	39*	8%	-2%	-2%
CCN1CCN(Cc2cccc(Oc3ccccc3)c2)CC1	-7%	-2	-8	-9%	-12%	?
CC(C)(c1ccccc1)c1ccc(OCCn2cnc3ccccc3c2=O)cc1	-1%	-3	8	4%	5%	1%
COC(=O)/C=c1/sc2n(c1=O)CCN=2	1%	-4	-7	-2%	-8%	2%
O=C(Nc1cccc(C(F)(F)F)c1)c1ccc2c(c1)nnn2C1CCCC1	·	·	·	12%	0%	·
Cc1[nH]c2ccccc2c1/C=N/NC(=O)c1cccc(Br)c1	-2%	26*	40	-1%	0%	7%
COc1cccc(C(=O)/C=C/Nc2ccc(S(=O)(=O)Nc3onc(C)c3C)cc2)c1	-3%	44*	63*	10%	-5%	22%
CCCCCC(O)c1ccc([C@H]2CCC(=O)[C@@H]2CCCCCCC(=O)O)cc1 (some centres not stated)	·	-7	18	·	·	24%
COc1ccc(NC(=O)COC(=O)c2ccc(-n3cnnn3)cc2)c([N+](=O)[O-])c1	·	·	·	-18%	2%	·
Fc1ccc(CN2CCCN(Cc3nc(-c4ccc5c(c4)OCO5)no3)CC2)cc1	5%	15*	12	?	-4%	-3%
O=C(c1cc(COc2ccc(F)cc2Cl)on1)N1C[C@H]2CC[C@H]1C2	-8%	40*	66*	0%	-3%	·
COc1cccc(Oc2nnnn2-c2ccccc2)c1	1%	33*	146	0%	·	-1%
O=C(COC(=O)c1cccs1)NCc1ccc2c(c1)OCO2	1%	40*	69*	-28%	4%	2%
COc1ccc(/C=C2\CCC/C(=C\C=N\N(C)C)C2=O)cc1	-12%	28*	41	0%	5%	0%

Screening results as filed in PubChem.
